Measurements as given in PubChem BioAssay AID1159580 (chemical genetic matrix, 2015).
Where “and” joins values, the source holds several entries; their conditions need not be identical. Equal values may be shown once. Among all 5,500 compounds or so, about 2,000 (36%) were called active. About 18% were inconclusive and are not listed. Rule as the data show it: active = normalized growth mostly below about 0.91 (no sharp cut-off); inconclusive = no clear call, values can overlap the other calls; inactive = mostly above about 0.92. Some of the results follow.

Assay: chemical genetic growth profiling, strain panel (AID 1159580);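 also: tested at 20 µM; growth read once vehicle control cultures reached saturation at 30 °C; 1 = growth at the plate median or of vehicle wells; lower values mean less growth of the strain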
Details: S. cerevisiae deletion strains, growth OD

Measured: normalized growth

Cc1ncc([N+](=O)[O-])n1CCO
inactive: locus YAL013W, strain DEP1, stronger effect = lower value 0.989 | locus YAL021C, strain ccr4, stronger effect = lower value 0.983 | locus YAL026C, strain drs2, stronger effect = lower value 1 | locus YAL030W, strain snc1, stronger effect = lower value 0.971 | locus YBL061C, strain skt5, stronger effect = lower value 0.98 | locus YBR009C, strain hhf1, stronger effect = lower value 1.01 | locus YBR021W, strain FUR4, stronger effect = lower value 0.998 | locus YBR023C, strain chs3, stronger effect = lower value 0.976 | locus YBR171W, strain sec66, stronger effect = lower value 0.982 | locus YBR229C, strain ROT2, stronger effect = lower value 0.944 | locus YBR231C, strain swc5, stronger effect = lower value 0.999 | locus YBR279W, strain paf1, stronger effect = lower value 0.975 | locus YCL011C, strain gbp2, stronger effect = lower value 0.945 | locus YCL016C, strain dcc1, stronger effect = lower value 0.968 | locus YCL029C, strain bik1, stronger effect = lower value 0.986 | locus YCL061C, strain MRC1, stronger effect = lower value 0.992 | locus YCL069W, strain vba3, stronger effect = lower value 0.985 | locus YCR088W, strain abp1, stronger effect = lower value 0.974 | locus YDL005C, strain med2, stronger effect = lower value 0.968 | locus YDL035C, strain GPR1, stronger effect = lower value 0.967 | locus YDL040C, strain nat1, stronger effect = lower value 0.98 | locus YDL074C, strain BRE1, stronger effect = lower value 1.02 | locus YDL101C, strain DUN1, stronger effect = lower value 0.977 | locus YDL134C, strain PPH21, stronger effect = lower value 0.978 | locus YDL185W, strain tfp1, stronger effect = lower value 0.983 | locus YDL192W, strain arf1, stronger effect = lower value 0.978 | locus YDR001C, strain nth1, stronger effect = lower value 0.965 | locus YDR069C, strain doa4, stronger effect = lower value 0.981 | locus YDR101C, strain arx1, stronger effect = lower value 1.01 | locus YDR137W, strain rgp1, stronger effect = lower value 0.967 | locus YDR150W, strain NUM1, stronger effect = lower value 0.956 | locus YDR159W, strain sac3, stronger effect = lower value 1.02 | locus YDR162C, strain NBP2, stronger effect = lower value 0.968 | locus YDR195W, strain ref2 0.982 | locus YDR297W, strain sur2, stronger effect = lower value 0.974 | locus YDR318W, strain mcm21, stronger effect = lower value 0.999 | locus YDR334W, strain swr1, stronger effect = lower value 0.941 | locus YDR335W, strain msn5, stronger effect = lower value 0.971 | locus YDR388W, stronger effect = lower value 0.997 | locus YDR392W, strain spt3, stronger effect = lower value 0.956 | locus YDR502C, strain sam2, stronger effect = lower value 0.98 | locus YEL003W, strain gim4, stronger effect = lower value 0.989 | locus YEL037C, strain rad23, stronger effect = lower value 0.976 | locus YEL061C, strain CIN8 (second series), stronger effect = lower value 0.975 | locus YEL061C, strain CIN8, stronger effect = lower value 0.979 | locus YER015W, strain faa2, stronger effect = lower value 0.982 | locus YER016W, strain bim1, stronger effect = lower value 0.984 | locus YER110C, stronger effect = lower value 0.965 | locus YER111C, strain swi4, stronger effect = lower value 0.981 | locus YER155C, strain BEM2 (second series), stronger effect = lower value 1.03 | locus YER155C, strain BEM2, stronger effect = lower value 1.01 | locus YER167W, strain BCK2, stronger effect = lower value 0.988 | locus YFR010W, strain ubp6, stronger effect = lower value 0.981 | locus YGL078C, strain dbp3, stronger effect = lower value 0.973 | locus YGL086W, strain mad1, stronger effect = lower value 0.982 | locus YGL167C, strain pmr1, stronger effect = lower value 0.984 | locus YGL173C, strain kem1, stronger effect = lower value 0.981 | locus YGL227W, strain vid30, stronger effect = lower value 0.981 | locus YGL240W, strain doc1, stronger effect = lower value 0.993 | locus YGL248W, strain PDE1, stronger effect = lower value 0.976 | locus YGL253W, strain hxk2, stronger effect = lower value 0.977 | locus YGR078C, strain PAC10, stronger effect = lower value 0.98 | locus YGR135W, strain pre9, stronger effect = lower value 0.991 | locus YGR229C, strain SMI1, stronger effect = lower value 0.998 | locus YGR252W, strain gcn5, stronger effect = lower value 0.904 | locus YHR013C, strain ard1, stronger effect = lower value 0.948 | locus YHR027C, strain rpn1, stronger effect = lower value 0.962 | locus YHR030C, strain SLT2, stronger effect = lower value 0.985 and 1.07 | locus YHR079C, strain IRE1 (second series), stronger effect = lower value 1.01 | locus YHR079C, strain IRE1, stronger effect = lower value 1.05 | locus YHR094C, strain hxt1, stronger effect = lower value 0.99 | locus YHR129C, strain ARP1, stronger effect = lower value 0.994 | locus YHR142W, strain chs7, stronger effect = lower value 0.933 | locus YHR200W, strain rpn10, stronger effect = lower value 0.997 | locus YIL066C, strain RNR3, stronger effect = lower value 0.97 | locus YIL073C, strain SPO22, stronger effect = lower value 1.01 | locus YIL125W, strain kgd1, stronger effect = lower value 0.989 | locus YIR030C, strain dcg1, stronger effect = lower value 0.983 | locus YJL092W, strain hpr5, stronger effect = lower value 0.985 | locus YJL095W, strain BCK1 (second series), stronger effect = lower value 0.98 | locus YJL095W, strain BCK1, stronger effect = lower value 1.02 and 1.04 | locus YJL115W, strain asf1, stronger effect = lower value 0.958 | locus YJL129C, strain trk1, stronger effect = lower value 0.968 | locus YJL134W, strain LCB3, stronger effect = lower value 0.978 | locus YJL154C, strain vps35, stronger effect = lower value 0.963 | locus YJL164C, strain tpk1, stronger effect = lower value 0.996 | locus YJL166W, strain qcr8, stronger effect = lower value 0.96 | locus YJL168C, strain set2, stronger effect = lower value 0.993 | locus YJL187C, strain SWE1 (second series), stronger effect = lower value 0.985 | locus YJL187C, strain SWE1, stronger effect = lower value 0.981 | locus YJR043C, strain POL32, stronger effect = lower value 1.02 | locus YJR066W, strain TOR1, stronger effect = lower value 1.01
